# Measured values reported in the antibiotic and cytotoxicity screens of Wong et al. (2023).
# The campaign covered roughly 39,000 compounds. About 1,500 (3.8%) were called active. The sample holds actives, similar compounds and a random draw of the others, so the mix is not that of the screen.
# Tested on: HSkMC (human skeletal muscle cells)
# Experiment: cytotoxicity call (relative viability < 0.9)
# Details: 10 µM
row,SMILES,cytotoxicity call
1,O=C(C[C@@H]1CC=CC[C@H](NC(=O)OCC2c3ccccc3-c3ccccc32)C(=O)O[C@H](c2ccccc2)CNC1=O)N[C@@H](CO)Cc1ccccc1,active
2,Nc1ccccc1CO,inactive
3,Cc1noc(C)c1NC(=O)Nc1ccc2c(c1)C(=O)N([C@@H](C)CO)C[C@H](C)[C@H](CN(C)C(=O)NC(C)C)O2,inactive
4,CC(C)(C)C(=O)OCOP(=O)(OCOC(=O)C(C)(C)C)C(C)(Oc1ccc(O)cc1)P(=O)(OCOC(=O)C(C)(C)C)OCOC(=O)C(C)(C)C,inactive
5,C[C@H](CO)N1C[C@H](C)[C@@H](CN(C)Cc2ccc(-c3ccccc3)cc2)Oc2ccc(NS(=O)(=O)c3ccc(Cl)cc3)cc2CC1=O,inactive
6,Cc1ccc(S(=O)(=O)Nc2ccc3c(c2)CC(=O)N([C@@H](C)CO)C[C@@H](C)[C@@H](CN(C)Cc2ccc(Oc4ccccc4)cc2)O3)cc1,inactive
7,Fc1ccccc1-c1nc2ccn(Cc3ccc(-c4ccc(C(F)(F)F)cc4C(F)(F)F)nn3)cc-2n1,active
8,C[C@@H]1CN([C@@H](C)CO)C(=O)Cc2cc(NC(=O)Nc3ccc(C(F)(F)F)cc3)ccc2O[C@@H]1CN(C)C(=O)Nc1ccccc1,active
9,Cc1cn(CCN2CCN(c3ccccc3-c3cc(C#N)cc(C(=O)NCCCN4CCCC4)c3)CC2)c2ccccc12,active
10,C[C@H]1CN([C@@H](C)CO)C(=O)Cc2cc(NC(=O)CCCCCC(=O)Nc3ccccc3N)ccc2O[C@H]1CN(C)Cc1ccc(-c2ccccc2)cc1,inactive
11,C[C@@H]1CN([C@@H](C)CO)C(=O)c2cccc(NC(=O)c3ccncc3)c2O[C@H]1CN(C)Cc1ccc(C(=O)O)cc1,inactive
12,C[C@@H]1CN([C@@H](C)CO)C(=O)c2cc(NS(=O)(=O)c3ccc(F)cc3)ccc2O[C@H]1CN(C)Cc1ccc(Oc2ccccc2)cc1,inactive
13,CC(=O)N(C)C1(c2ccccc2)CCN(CCC[C@]2(c3ccc(Cl)c(Cl)c3)CCCN(C(=O)c3ccccc3)C2)CC1,active
14,C[C@@H]1CN([C@@H](C)CO)C(=O)c2cccc(NC(=O)NC3CCCCC3)c2O[C@@H]1CN(C)C(=O)Nc1ccc(C(F)(F)F)cc1,active
15,COc1ccc(NC(=O)Nc2ccc3c(c2)CC(=O)N([C@H](C)CO)C[C@@H](C)[C@H](CN(C)Cc2ccc(Oc4ccccc4)cc2)O3)cc1,inactive
16,CC(C)NC(=O)N(C)C[C@@H]1Oc2ccc(NC(=O)C3CCCCC3)cc2C(=O)N([C@H](C)CO)C[C@@H]1C,inactive
17,Cc1ccc(-c2ccc3c(c2)O[C@H](CN(C)C(=O)Nc2ccc(C(F)(F)F)cc2)[C@@H](C)CN([C@@H](C)CO)S3(=O)=O)cc1,active
18,COC(=O)C=CC(=O)OC,inactive
19,C[C@@H]1CN([C@H](C)CO)C(=O)Cc2cc(NC(=O)Nc3ccc(C(F)(F)F)cc3)ccc2O[C@@H]1CN(C)Cc1ccc2c(c1)OCO2,active
20,O=C(C[C@@H]1C[C@@H]2c3cc(NS(=O)(=O)c4ccc(F)cc4)ccc3O[C@@H]2[C@H](CO)O1)NCc1ccc(Oc2ccccc2)cc1,inactive
21,C[C@@H]1CN([C@@H](C)CO)C(=O)c2cc(NC(=O)Nc3ccc(C(F)(F)F)cc3)ccc2O[C@@H]1CN(C)S(=O)(=O)c1ccc(F)cc1,inactive
22,O=c1[nH][nH]c(=S)n1C1CC1,inactive

row,SMILES,cytotoxicity call
1,C[C@@H]1CN([C@@H](C)CO)C(=O)c2cc(NC(=O)CCN3CCOCC3)ccc2O[C@@H]1CN(C)S(C)(=O)=O,inactive
2,Cc1ccc(S(=O)(=O)Nc2ccc3c(c2)C(=O)N([C@@H](C)CO)C[C@H](C)[C@@H](CN(C)C(=O)Nc2cccc4ccccc24)OCCCC[C@@H](C)O3)cc1,inactive
3,COc1ccccc1S(=O)(=O)N[C@H]1C=C[C@@H](CC(=O)N2CCN(C)CC2)O[C@H]1CO,inactive
4,C[C@H](CO)N1C[C@H](C)[C@@H](CN(C)Cc2ccccc2)OCCCC[C@H](C)Oc2ccc(NC(=O)Nc3ccc(F)cc3)cc2C1=O,inactive
5,CCCC#Cc1cnc2c(c1)C(=O)N([C@H](C)CO)C[C@@H](C)[C@@H](CN(C)S(=O)(=O)c1cn(C)cn1)O2,inactive
6,C[C@@H]1CCCCO[C@H](CN(C)Cc2ccc(C(F)(F)F)cc2)[C@H](C)CN([C@@H](C)CO)C(=O)c2cc(NS(=O)(=O)c3ccc(F)cc3)ccc2O1,active
7,Cc1noc(C)c1NC(=O)Nc1ccc2c(c1)C(=O)N([C@H](C)CO)C[C@@H](C)[C@H](CN(C)Cc1ccc(Cl)c(Cl)c1)OCCCC[C@@H](C)O2,inactive
8,CO[C@H]1O[C@H](CO)[C@@H](OC(=O)Nc2ccc3c(c2)OCO3)[C@@H]2OC(=O)[C@H](Cc3cccc(Br)c3)C/C=C/C[C@@H](Cc3cccc(Br)c3)C(=O)O[C@@H]12,inactive
9,C[C@@H]1CN([C@@H](C)CO)C(=O)c2cccc(NS(=O)(=O)c3ccc(F)cc3)c2O[C@H]1CN(C)C(=O)Nc1cccc2ccccc12,active
10,C/C=C/c1cccc(-c2nc(C(=O)NCc3ccc(OC)cc3)cc3c2[C@@H](CCO)N([S@@](=O)C(C)(C)C)C3)c1,inactive
11,COC(=O)c1c(CC[C@@H](CO)NC(=O)N[C@H](Cn2cc(Cc3ccccc3)nn2)C(C)C)oc(C(C)=O)c1C(=O)OC,inactive
12,O=C(C[C@@H]1C[C@H]2c3cc(NC(=O)C4CCOCC4)ccc3O[C@H]2[C@H](CO)O1)NCc1ccc2c(c1)OCO2,inactive
13,C[C@H]1CN([C@@H](C)CO)C(=O)c2cc(NC(=O)C3CCCCC3)ccc2O[C@H]1CN(C)Cc1ccc(C(=O)Nc2ccccc2N)cc1,inactive
14,O=C(N[C@H]1CC=CC[C@H](CC(=O)N(CCO)Cc2ccccc2)C(=O)N[C@H](Cc2ccccc2)COC1=O)OCC1c2ccccc2-c2ccccc21,inactive
15,Cc1noc(C)c1NC(=O)Nc1ccc2c(c1)C(=O)N([C@@H](C)CO)C[C@@H](C)[C@H](CN(C)Cc1ccccc1)OCCCC[C@@H](C)O2,inactive
16,COCC(=O)N1C[C@H](C)[C@H](OC)CN(C)C(=O)c2cc(NC(=O)c3cc(C)on3)ccc2OC[C@@H]1C,inactive
17,O=C(C[C@@H]1C[C@H]2c3cc(NC(=O)Nc4ccc(C(F)(F)F)cc4)ccc3O[C@H]2[C@@H](CO)O1)NCc1cc(F)ccc1F,inactive
18,Cc1ccc(-c2cnc3c(c2)C(=O)N([C@@H](C)CO)C[C@@H](C)[C@H](CN(C)C(=O)Cc2ccncc2)O3)cc1,inactive
19,CO[C@H]1O[C@H](CO)[C@@H](OC(=O)Nc2cccc(F)c2)[C@@H]2OC(=O)[C@H](Cc3cccc(Br)c3)C/C=C/C[C@@H](Cc3cccc(Br)c3)C(=O)O[C@@H]12,inactive
20,C[C@H]1CN([C@@H](C)CO)C(=O)c2cc(NC(=O)Cn3cnnn3)ccc2O[C@H]1CN(C)C(=O)Nc1ccccc1,inactive
21,COc1ccc(OCC(=O)NCC(=O)O)cc1,inactive
